In the library only some 2.1% were active in any assay of this set; here they are far more common.
D2 ag-1: activates the human D2 dopamine receptor; P14416; HEK293 T-REx D2 cells, calcium flux agonist mode; activation, % at 2 µM; actives 0.53% (n = 340,000); AID 485358;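 active means activation over 3 SD above normal in the single-dose calcium agonist read, cut at about 30% in these data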
Target sequence (P14416 whole entry, looked up): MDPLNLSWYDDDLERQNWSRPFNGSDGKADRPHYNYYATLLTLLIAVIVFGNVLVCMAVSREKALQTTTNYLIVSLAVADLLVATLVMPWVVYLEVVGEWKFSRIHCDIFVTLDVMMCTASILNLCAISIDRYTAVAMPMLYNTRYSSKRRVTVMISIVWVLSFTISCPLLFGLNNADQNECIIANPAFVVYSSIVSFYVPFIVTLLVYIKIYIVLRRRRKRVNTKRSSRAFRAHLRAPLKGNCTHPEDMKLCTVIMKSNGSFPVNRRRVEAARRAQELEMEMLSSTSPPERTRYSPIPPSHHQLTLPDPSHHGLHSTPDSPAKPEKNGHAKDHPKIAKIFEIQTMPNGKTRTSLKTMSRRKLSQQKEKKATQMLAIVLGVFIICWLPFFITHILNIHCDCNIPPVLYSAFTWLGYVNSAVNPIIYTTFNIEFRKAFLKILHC
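Tetracycline-induced HEK293 Trex cells with D2 receptor force-coupled to calcium signaling, plated overnight at 30 C and loaded with no-wash calcium dye. Calcium flux read kinetically for 180 s after compound addition; responses flag agonists.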
D2 ag-2: human D2 receptor agonism in beta-arrestin assay | P14416 | DiscoveRx PathHunter D2 beta-arrestin, luminescence, 90 min; 100% = 57 uM dopamine signal | activation, % (concentration not given with the values) | actives 0.084% (n = 360,000); in the data active means activation above about 40%; inconclusive means between about 15% and that limit
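DiscoveRx PathHunter D2 beta-arrestin cells (2,100/well) attached overnight, then compound-stimulated 90 min at 37 C in HBSS/10 mM HEPES/0.1% Tween-20 buffer; beta-galactosidase complementation read by luminescence after 1 h at ambient temperature. Dopamine 57 uM final (EC100) as control.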
D2 antag: antagonists of human D2 dopamine receptor. P14416. HEK293 TREx D2 cells, calcium flux, dopamine EC80. inhibition, % at 10 µM. actives 2% (n = 340,000); in the data active means inhibition above about 30%; inactive means below that, where a call was filed
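Inhibition of EC80 dopamine-driven calcium flux, recorded kinetically, defines activity here; cells are a tetracycline-induced HEK293 T-REx line expressing force-coupled D2.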
LDHA block: blocks human lactate dehydrogenase A. AID 1347041. purified LDHA, NADH/diaphorase-resazurin fluorescence; active compounds read low. P00338. actives 0.15% (n = 480,000). activity change, % (values are at about 110 or 230 µM); in the data active means activity change below about -30%; inconclusive means mostly about -25% to -30%
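Human LDH5 at 2 nM final in Tris HCl pH 7.4 with 0.06 mM NADH and 0.2 mM pyruvate, reacted 5 minutes at room temperature. Remaining NADH coupled via diaphorase/resazurin; resorufin fluorescence read at 0 and 20 minutes, normalized to enzyme-free and DMSO wells.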
D2 PAM-1: human D2 receptor positive allosteric modulation; P14416; DiscoveRx D2 beta-arrestin cells, luminescence, 90 min; 100% = 57 uM dopamine signal; potentiation, % (test concentration not listed); actives 0.23% (n = 360,000); AID 624464; in the data active means potentiation above about 50%; inconclusive means mostly about 30% to 49%
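PathHunter D2 cells, attached overnight at 37 deg C, received compound in DMSO plus dopamine at EC20 (50 nM final) for 90 min at 37 deg C. Beta-arrestin recruitment was read as luminescence after 1 h with detection reagent at ambient temperature.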
D2 PAM-2: positively modulates the human D2 dopamine receptor allosterically; P14416; HEK293 T-REx D2, calcium flux, EC20 dopamine potentiation; potentiation, % at 10 µM; actives 0.34% (n = 340,000);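 active means potentiation over 3 SD above the plate norm, cut at about 30% in these data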
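Calcium flux readout, no-wash dye, 1 read/s. Inducible HEK293 Trex D2 line, overnight 30 C. Compound alone 180 s (agonist flags), then EC20 dopamine, another 180 s to score potentiation.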
Numbers stand for hits; 0 = inactive; ? = inconclusive; - = no result shown.

SMILES	D2 ag-1	D2 ag-2	D2 antag	LDHA block	D2 PAM-1	D2 PAM-2
Cc1nc(C2(NC(=O)CCn3c(=O)oc4ccccc43)CCCCC2)no1	-	-	-	0	-	-
CCCCN(C(=O)C1CC(=O)N(c2ccc(C)cc2)C1)c1c(N)n(CCC)c(=O)[nH]c1=O (stereo not drawn)	0	0	38	0	0	0
O=C(CS(=O)(=O)Cc1ccccc1)Nc1ccc(F)cc1	-	-	-	0	-	-
Cc1ccc(CN2CCSc3ccc(C(=O)NC4CCN(Cc5ccccc5)CC4)cc32)cc1	0	0	74	0	0	-
O=C(NCC(c1cccs1)N1CCOCC1)c1ccccc1NS(=O)(=O)c1cc([N+](=O)[O-])ccc1Cl (stereo not drawn)	0	0	33	0	0	0
N/C(=N\c1nc2c(c(=O)[nH]1)CCC2)Nc1ccccc1	0	0	30	0	0	0
CCOC(=O)C(NC(=O)/C=C/c1ccc(C)c(Cl)c1)C(=O)OCC	-	-	-	0	-	-
CC(O)c1nc2ccccc2n1C1CCCCC1 (stereo not drawn)	0	0	0	0	0	0
CCOc1ccc(C2C=C(c3ccc(OC)cc3)Nc3ncnn32)cc1 (stereo not drawn)	-	-	-	0	-	-
COc1ccc(C(C)=O)cc1CC(=O)Nc1cc(S(C)(=O)=O)ccc1C	-	-	-	0	-	-
N/C(=N\OC(=O)c1cccc(Cl)c1)c1cccnc1	0	?	0	0	138	0
COc1ccc(Oc2coc3cc(OC(=O)c4cccs4)ccc3c2=O)cc1	0	0	0	0	0	37
Cc1ccc(C(=O)OCc2nnc(-c3ccccc3)o2)o1	0	0	0	0	0	32
O=C(CN1CCN(S(=O)(=O)c2ccc3ccccc3c2)CC1)N1CCc2ccccc2C1	0	0	0	0	0	0
COc1ccc(NC(=O)c2cc(S(=O)(=O)N3CCCCCC3)cn2C)c(OC)c1	0	-	-	0	-	0
COC(=O)/C=C/C(=O)Nc1cc(Cl)ccc1O	-	-	-	0	-	-
Cc1ccc2nc(/C(C#N)=C\C3CC4C=CC3C4)[nH]c2c1 (stereo not drawn)	-	-	-	0	-	-
COc1ccc(S(=O)(=O)N2CCC(C(=O)NCCN3CCOCC3)CC2)cc1C	0	0	34.2	0	0	0
COc1cccc(C2CC(=O)Nc3nc(N)sc32)c1OCC(C)C (stereo not drawn)	-	-	-	0	-	-
COc1ccc(-c2nc(CSCC(=O)NCCCN3CCOCC3)c(C)o2)cc1OC	-	-	-	0	-	-
Cc1cccc(CN2CCN(Cc3ccco3)CC2)c1	0	0	0	-32	0	0
c1ccc(OCc2nn3c(CN4CCOCC4)nnc3s2)cc1	-	-	-	0	-	-
COCCCNC(=O)c1ccc(CS(=O)(=O)c2ccccc2OC)o1	0	0	33	0	0	0
O=C(NNc1nc2ccccc2s1)c1ccc(F)cc1	0	0	0	0	0	0
CCOc1ccc(NC(=S)N2CCN(S(=O)(=O)c3ccccc3)CC2)cc1	39	0	0	0	0	0
SMILES	D2 ag-1	D2 ag-2	D2 antag	LDHA block	D2 PAM-1	D2 PAM-2
O=C(c1ccc(F)cc1)N1CCC(C(=O)N2CCN(Cc3ccc4c(c3)OCO4)CC2)CC1	0	0	30.5	0	0	0
CC(C)c1ccc(NC(=S)NC2CCN(Cc3ccccc3)CC2)cc1	0	0	52	0	0	0
CSc1ccc(CN2CCCC(CO)(Cc3ccccc3)C2)cc1 (stereo not drawn)	0	0	51	0	0	0
COCC(=O)n1nc(NCc2ccccc2Cl)nc1NCc1ccccc1Cl	-	-	-	-49	-	-
CC(C)(C)OC(=O)CNC(=O)c1[nH]cnc1C(=O)NC(c1ccccc1)c1ccccc1	48	0	0	0	0	0
C=C(C)CC1Cc2c(Br)cccc2C(CC(=C)C)N1 (stereo not drawn)	-	-	-	0	-	-
Cc1ccccc1NC(=O)c1ccc(NC(=O)c2ccco2)cc1	0	0	45	0	0	0
Cc1cccc(C(=O)NCc2ccc(C)s2)n1	-	-	-	0	-	-
Cc1ccccc1C(=O)NC(CC(C)C)C(=O)N1CCN(c2ccccc2)CC1 (stereo not drawn)	0	0	0	0	0	30.5
Cc1nc(N)sc1Cc1ccccc1	-	-	-	0	-	-
COC1CCCCC1NS(=O)(=O)c1ccc(Cl)cc1 (stereo not drawn)	0	0	31	0	0	0
O=C1CCCCCN1CSc1nc2ccccc2s1	0	0	0	0	0	36
C=CCSc1ccccc1NS(=O)(=O)c1ccc(S(=O)(=O)N(CC)CC)cc1	-	-	-	0	-	-
CSc1cccc(CNC(=O)C2CCC(=O)N(CCCN3CCCC3=O)C2)c1 (stereo not drawn)	0	0	86	0	0	0
Cc1ccc(C(c2ccc([N+](=O)[O-])cc2)c2ccc(C)s2)s1	-	-	-	0	-	-
CCOc1ccccc1C(=O)NC(C(=O)Nc1cccc(S(N)(=O)=O)c1)C(C)C (stereo not drawn)	0	0	33.2	0	0	0
CCc1cc(C(c2ccc(F)cc2)N2CCN(CC)CC2)c(NC(=O)c2ccco2)s1 (stereo not drawn)	-	-	-	0	-	-
CCOc1ccc(S(=O)(=O)N2CCN(C(=O)c3cccn3C)CC2)cc1	0	0	0	0	0	31
Cc1c(N)cccc1-c1nc2cc(C(C)C)ccc2o1	-	-	-	0	-	-
COc1ccc(CN(C)[C@H]2C[C@H]3c4[nH]c5ccccc5c4CCN3C[C@H]2[C@H](C)O)cc1	-	0	-	-30	0	-
COc1cc(OC)c(C(=O)NCC(c2cccs2)N(C)C)cc1OC (stereo not drawn)	0	-	0	-	-	0
Cc1cccc(NC(=O)c2ccc3c(c2)NC(=O)CS3)n1	-	-	-	0	-	-
CCOC(=O)CC1C(=O)NCCN1c1nc2c(C)cccn2c(=O)c1/C=C1\SC(=S)N(CC(C)C)C1=O (stereo not drawn)	33	-	0	-	-	0
CCOC(=O)CNc1ccc2c(c1)OCO2	0	0	40	0	0	-
CC(C)OCC(O)CN1CCC(Cc2ccccc2)CC1 (stereo not drawn)	0	0	0	0	0	0
SMILES	D2 ag-1	D2 ag-2	D2 antag	LDHA block	D2 PAM-1	D2 PAM-2
Cc1ccc(C(=O)NNC(=S)NC(=O)c2ccc(Cl)cc2Cl)cc1	70	0	0	0	0	0
O=C(CCN1CCC(c2ccccc2)C1)c1ccc2c(c1)OCCO2 (stereo not drawn)	0	0	87	0	0	0
CCn1cc(C(=O)N2CCc3ccccc3C2)c(=O)c2cc(S(=O)(=O)N3CCCCC3)ccc21	68.1	-	0	-	-	0
CCOC(=O)CNC(=O)/C=C/c1ccc2c(c1)OCO2	0	0	0	0	0	0
COc1ccc(NC(=O)C2CCCNC2)cc1OCC(C)C (stereo not drawn)	0	0	0	0	0	0
O=C(Nc1ccccc1C(=O)N1CCOCC1)c1ccco1	0	0	0	0	0	0
NS(=O)(=O)c1ccc(O)c(NC(=O)c2ccc([N+](=O)[O-])cc2)c1	0	0	0	-57	0	0
